An excerpt weighted towards active compounds, which were near 11% of everything screened.
HPGD block = inhibitors of human 15-hydroxyprostaglandin dehydrogenase (HPGD); hit rate 4.3% among 150,000; Potency, µM, for the others: at the top dose activity change, negative = inhibition, hits mostly inhibitors; P15428; purified HPGD, NADH fluorescence kinetic, PGE2 substrate; active means well fitted inhibition curve with a large enough effect, not every such curve was filed as active; inconclusive means small, poorly fitted or top-dose-only effect, or another doubt; inactive means no such curve, though single readings can be large or run the other way; further: potency means the concentration at half of the fitted maximal effect
Target sequence (P15428 whole entry, looked up): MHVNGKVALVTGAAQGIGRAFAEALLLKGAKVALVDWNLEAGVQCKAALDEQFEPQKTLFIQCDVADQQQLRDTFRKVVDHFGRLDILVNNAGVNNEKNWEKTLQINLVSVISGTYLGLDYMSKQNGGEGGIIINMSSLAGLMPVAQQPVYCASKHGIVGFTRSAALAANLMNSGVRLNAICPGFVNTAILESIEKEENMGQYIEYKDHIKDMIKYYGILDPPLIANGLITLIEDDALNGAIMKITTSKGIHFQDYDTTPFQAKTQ
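NADH formation kinetics: reaction with 30 uM PGE2 and 1 mM NAD+ (final), 20 nM enzyme, Tris-HCl pH 8 with Tween 20, after 15 min compound preincubation at room temperature. Fluorescence change, last versus first of five reads.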
12-hLO inh = 12-hLO (ALOX12) enzyme inhibition. P18054. purified 12-hLO, xylenol orange hydroperoxide absorbance. Potency, µM (titrated, usually from 57.1 µM), for the others: at the highest dose activity change, negative = inhibition, actives largely listed as inhibitors. hit rate 0.12% among 150,000; further: potency means the concentration at half of the fitted maximal effect; nearly all actives have a fitted effect of over 55% in size
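150 nM 12hLO, 25 mM Hepes pH 7.0 + 0.01% Triton X-100; cpd preinc 15 min RT; 40 uM arachidonic acid, 30 min RT; Fe-XO 30 min; A573/A405 ratio as read-out.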
IMPase Li cell = IMPase inhibition in cells with lithium potentiation. hit rate 0.35% among 210,000. Potency, µM (series often up to 59.4 µM), for inactives: at the top dose activity, negative = IMPase inhibition, hits mostly inhibitors. AID 1457. CHO-M1 cells, IP1 TR-FRET (IP-One), carbachol + lithium;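 further: IP1 builds up when IMPase is blocked and the TR-FRET signal falls; potency means the concentration at half of the fitted maximal effect; plate controls were basal vehicle for no effect and high inhibitor control for full effect; nearly all actives have a fitted effect of over 50% in size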
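Concentration–response in CHO-M1 cells, lithium-potentiated; 30 min at 37C. IP1 detected by competitive TR-FRET after 10 min lysis at RT. Hill-fitted AC50.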
IMPase cell inh = membrane-permeable compound that blocks inositol monophosphatase. inhibition (IP1 accumulation), % at 46.1 µM. 120,000 tested, under 10 active. CHO-M1 cells, IP1 accumulation, HTRF TR-FRET ratio. AID 901; active means well fitted curve in the direction sought with a large enough effect in the signal ratio, not every such curve was filed as active; inconclusive means small, poorly fitted or top-dose-only effect, or a change in a side signal; inactive means no such curve, though single readings can be large or run the other way; the % refers to the signal ratio;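 further: cells stimulated with carbachol in lithium chloride buffer; plate controls were DMSO basal wells for no effect and reference inhibitor wells for full effect; higher means more IMPase inhibition seen as more IP1 and lower FRET ratio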
Target sequence (P97697 whole entry, looked up): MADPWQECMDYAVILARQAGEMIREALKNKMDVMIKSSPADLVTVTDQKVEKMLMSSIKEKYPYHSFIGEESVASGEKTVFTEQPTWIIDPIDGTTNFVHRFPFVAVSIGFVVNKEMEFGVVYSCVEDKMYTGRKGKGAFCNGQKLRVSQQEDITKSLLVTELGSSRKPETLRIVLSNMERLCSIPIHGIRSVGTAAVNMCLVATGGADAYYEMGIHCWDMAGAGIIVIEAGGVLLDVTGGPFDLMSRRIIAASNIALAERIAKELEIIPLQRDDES
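Seeded CHO-M1 cells were dosed with compound at up to 46 uM, stimulated with carbachol for 30 min, then lysed in IP-One detection reagents. Higher IP1 lowers the TR-FRET signal.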
ALDH1A1 inh = blocks purified human ALDH1A1 activity; Potency, µM (series often up to 75.3 µM), inactives show top-dose activity, negative = inhibition, usual class: inhibitors; hit rate 7.3% among 220,000; Purified ALDH1A1, NADH fluorescence, propionaldehyde substrate; active means well fitted inhibition curve with a large enough effect, not every such curve was filed as active; inconclusive means small, poorly fitted or top-dose-only effect, or another doubt; inactive means no such curve, though single readings can be large or run the other way;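 further: potency means the concentration at half of the fitted maximal effect; plate controls were no enzyme wells and a reference inhibitor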
PNC inhibitor = perinucleolar compartment assembly inhibition; PC3M PTB-GFP, PNC prevalence imaging, 16 h; hits give low values; activity change (PNC), negative = inhibition, % at 10 µM; hit rate 3.1% among 140,000; AID 2417;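 active means readout at or below -70, meaning at least 70% loss of cells showing the perinucleolar compartment, a nuclear body marking cancer cells; inconclusive means readout between -30 and a set limit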;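 further: plate controls were DMSO wells for no effect and camptothecin positive control wells for full effect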
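PC3M cells stably expressing PTB-GFP, 750–1000 cells/well, treated 16 h at 37 °C with compound (23 nl of library stock), in duplicate. After paraformaldehyde fixation and Hoechst stain, imaged at 20x; PNC prevalence scored by image analysis.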
* marks the source's active call; other numbers are inactive results; [ ] = dose if it differs, or a comment. Unless noted, the call rests on the fitted dose curve; in most records, active means well fitted curve in the direction sought with a large enough effect; inconclusive means small, poorly fitted or top-dose-only effect, or another doubt; inactive means no such curve, though single readings can be large; an effect the other way counts as inactive or inconclusive. Unless noted, on the % scale 0 is the no-effect control and ±100 the full control effect.

For O=C1CCCc2c1[nH]c1ccc(Cl)cc21 the results were HPGD block -11%, 12-hLO inh 2%, IMPase Li cell -1%, IMPase cell inh -5, ALDH1A1 inh -8% and PNC inhibitor 4.
For O=CN1CCc2c([nH]c3ccccc23)C1c1cccc2cccnc12 (stereo not given) the results were HPGD block -5%, IMPase Li cell -2% and ALDH1A1 inh -10%.
CCCOc1ccc(N2C(=O)C3ON(c4ccccc4)C(CCC)C3C2=O)cc1 (stereo not given) was read as HPGD block -15%, 12-hLO inh 10%, IMPase Li cell 31%[38.3 µM], IMPase cell inh 3, ALDH1A1 inh 18µM* and PNC inhibitor -3.
Screening C[C@@]12CCC(=O)C[C@@H]1CC(=O)[C@H]1[C@H]3CCC[C@]3(C)C(=O)C[C@@H]12 (tested in a mixture with another compound) returned HPGD block 0%, 12-hLO inh -2%[25.6 µM], IMPase Li cell 0%, IMPase cell inh -4[20.6 µM] and ALDH1A1 inh 19%[20.9 µM].
`CC1CCCC2(C1)NC(=S)c1c(sc3c1CCCC3)N2` (stereo not given) gave HPGD block 4.5µM*, 12-hLO inh -27%, IMPase Li cell -7%[38.3 µM], IMPase cell inh -1, ALDH1A1 inh 3.5µM* and PNC inhibitor inconclusive.
`COc1ccc(-c2nnc3ccc(SC(C(C)=O)C(C)=O)nn23)cc1OC` gave HPGD block 14µM*, 12-hLO inh -25%, IMPase Li cell -1%[38.3 µM], IMPase cell inh 10, ALDH1A1 inh -10% and PNC inhibitor -11.
`Cc1cccc(NC(=S)N2CCCCCC2)c1` gave HPGD block 3%, 12-hLO inh -4%, IMPase Li cell -3%, ALDH1A1 inh inconclusive and PNC inhibitor -106*.
Screening CCOC(=O)C1CCN(C(=O)COc2ccc(S(=O)(=O)N3CCCC3)cc2C)CC1 returned IMPase Li cell 8% and ALDH1A1 inh 18µM*.
Screening COc1ccc(OC)c(NC(=O)CSc2nnc(-c3ccco3)n2-c2ccc(C(=O)O)cc2)c1 returned HPGD block inconclusive, 12-hLO inh -22%, IMPase Li cell 16%[38.3 µM], IMPase cell inh 7, ALDH1A1 inh 25µM* and PNC inhibitor inconclusive.
Screening Cc1cc(C(=O)NNC(=S)NCc2ccco2)nn1C returned IMPase Li cell 5% and ALDH1A1 inh 5%.
`O=C(Nc1ccccc1)c1ccc2nc(-c3ccco3)c(-c3ccco3)nc2c1` gave HPGD block 5µM*, 12-hLO inh -29%, IMPase Li cell 39%[38.3 µM], IMPase cell inh 5, ALDH1A1 inh 0.18µM* and PNC inhibitor 21.
O=C(O)c1ccc([N+]2=Cn3c(nc4ccccc43)C2)cc1 was read as HPGD block 0%, 12-hLO inh -1%[11.4 µM], IMPase Li cell 4% and ALDH1A1 inh 16%[13.5 µM].
`CC(=O)c1sc(=S)n(-c2ccccc2)c1C` gave ALDH1A1 inh -6%.
O=C(Cc1ccc(F)cc1)Nc1ccc(S(=O)(=O)N2CCCCC2)cc1 was read as IMPase Li cell 9% and ALDH1A1 inh inconclusive.
`C=CCNC(=O)/C(=C\C=C\c1ccccc1)NC(=O)c1ccc(OCCCC)cc1` gave HPGD block -19%, 12-hLO inh 4%, IMPase Li cell 17%[38.3 µM], IMPase cell inh 8, ALDH1A1 inh 4% and PNC inhibitor -105*.
Screening Cc1cccc(NC(=O)CC(C)(C)C)c1 returned HPGD block 16µM*, 12-hLO inh -1%, IMPase Li cell -1%[38.3 µM], IMPase cell inh 1, ALDH1A1 inh -2% and PNC inhibitor inconclusive.
S=c1[nH]nc(-c2cccs2)n1/N=C/c1c(Cl)cccc1Cl was read as IMPase Li cell 0% and ALDH1A1 inh 16µM*.
CN(C)C(=O)c1ccc(-c2cc(NCc3cccnc3)ncn2)cc1 was read as IMPase Li cell 10% and ALDH1A1 inh inconclusive.
For COc1ccc2nc(SC)c(C#N)cc2c1 the results were IMPase Li cell 11µM* and ALDH1A1 inh -4%.
Screening COc1ccccc1NS(=O)(=O)c1cc(NC(=O)c2ccncc2)ccc1N1CCCC1 returned IMPase Li cell 18% and ALDH1A1 inh 11µM*.
N#C/C(=C\c1ccc(-c2ccccc2[N+](=O)[O-])o1)C(=O)Nc1nc(-c2cccs2)cs1 was read as HPGD block -14%, 12-hLO inh -3%, IMPase Li cell -4%, IMPase cell inh 1, ALDH1A1 inh 1.8µM* and PNC inhibitor 0.
`COc1cc(-c2nc(S(=O)(=O)c3ccc(Cl)cc3)c(N3CCOCC3)o2)cc(OC)c1OC` gave HPGD block -11%, 12-hLO inh 4%, IMPase Li cell 25%[38.3 µM], IMPase cell inh 1, ALDH1A1 inh 1µM* and PNC inhibitor 67.
For CN1C[C@H](C(=O)N[C@]2(C)O[C@@]3(O)[C@H]4CCCN4C(=O)[C@H](Cc4ccccc4)N3C2=O)C[C@H]2c3cccc4[nH]cc(c34)C[C@@H]21 the results were HPGD block -5%, 12-hLO inh -4%, IMPase Li cell 26%, IMPase cell inh 9 and ALDH1A1 inh 1%.
CCCCSc1nnc2c(n1)OC(C)N(C(C)=O)c1ccccc1-2 (stereo not given) was read as IMPase cell inh 1.
For O=C(c1ccc(CSc2nc3ccncc3[nH]2)cc1)N1CCCCC1 the results were HPGD block 0.56µM*, 12-hLO inh -1%, IMPase Li cell -2%, ALDH1A1 inh 25µM* and PNC inhibitor 34.
Screening C=CCC(Nc1ccc(OC)cc1)C(=O)OCC (stereo not given) returned HPGD block -1%, IMPase Li cell 5% and ALDH1A1 inh 6%.
For Nc1ncnc2c1nc(Br)n2[C@H]1O[C@H]2COP(=O)(O)O[C@H]2[C@@H]1O the results were HPGD block -8%, 12-hLO inh -4%, IMPase Li cell 14%, IMPase cell inh 2 and ALDH1A1 inh 6%.
CCOc1ccc2ncc(C(=O)c3ccc(OC)cc3)c(N3CCN(CC)CC3)c2c1 was read as IMPase Li cell 7% and ALDH1A1 inh 0.71µM*.
`O=C(CCl)N(c1ccccc1)c1c[nH]c2ccccc12` gave 12-hLO inh -4%, IMPase cell inh 2, ALDH1A1 inh inconclusive and PNC inhibitor -6.
`CCOC(=O)c1[nH]c(C)c(C(=O)OCC(=O)N2CC(=O)Nc3ccccc32)c1C` gave HPGD block 16µM*, 12-hLO inh 0%, IMPase Li cell 7%, IMPase cell inh 11, ALDH1A1 inh -15% and PNC inhibitor 6.
`C[C@@H]1C=C[C@](Cc2ccccc2)(C(=O)NCCCNc2ncc(C(F)(F)F)cc2Cl)N1C(=O)c1ccccc1` gave HPGD block -23%, 12-hLO inh -7%, IMPase Li cell 7% and ALDH1A1 inh inconclusive.

Source: PubChem BioAssay (National Center for Advancing Translational Sciences (NCATS))
